The results in this text go back to PubChem BioAssay AID853 (Columbia University Molecular Screening Center, 2007).

About 200 (0.43%) of roughly 47,000 compounds were called active. Roughly 1% stayed inconclusive and do not appear here. This is one part of a sample in which actives are shown more often than they occur.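 Rule for the calls: active = inhibition of aggregate fluorescence above about 70%, also judged a hit by eye on the cell image (limit read from the data, passing the limit was not always enough); inconclusive = no rule stated for this call; inactive = not judged a hit on image review.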

A short description of this assay: removal of polyQ htt aggregates in HeLa – imaging, HeLa Exon1htt(103Q)mCFP, confocal imaging, primary screen (AID 853).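 Note: cells exposed to compound for three days before fixation.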 The settings on record: aggregate imaging, at 1.5 µM; fraction fluorescence in grains: measured here: aggregate grain fluorescence fraction, stronger effect = lower value; inhibition: stronger effect = higher value, zero = plate's median compound well.
One may read the inhibition as the change of the read-out against control, counted positive when it falls. Consider `COc1cc(C)c(C(C)C)cc1S(=O)(=O)n1ccnc1`, for which the fraction fluorescence in grains is 38.5 and the inhibition was -120% (inactive).
For `Cc1cc(-c2ccccc2)nc(N2CCC(C(=O)NC34CC5CC(CC(C5)C3)C4)CC2)n1`, the fraction fluorescence in grains was 31 and the inhibition was 21.6% (inactive).
Taken in the same sequence, the figures for `CCOc1ccc(NC(=O)CCC(=O)n2nc(C)cc2C)cc1` were 4 and 79.1% (active).
Taken in the same sequence, the figures for `CC1(C)CC(=O)C(C=NCCN2CCN(C(=S)Nc3cccc(Cl)c3)CC2)=C(O)C1` were 25.7 and 12.3% (inactive).
`CC(=O)NC(C)c1nc2ccccc2n1Cc1ccccc1F` (centres undefined): the fraction fluorescence in grains came to 3.88 and the inhibition was 76.4% (active).
Taken in the same sequence, the figures for `COc1ccc(NC(=O)CCN2CCCC2)c(OC)c1` were 11.3 and 35.7% (inactive).
The corresponding values for `COc1cccc(N(CC(=O)NCCSc2ccccn2)S(C)(=O)=O)c1` are 32.4 and -38.8% (inactive).
Take `C=CCn1c(C(C)NC(=O)CC)nc2ccccc21` (centres undefined): the fraction fluorescence in grains was determined as 34.1 and the inhibition was -61.6% (inactive).
Taken in the same sequence, the figures for `COc1ccc(/C=C(\NC(=O)c2ccc(OC)c(OC)c2)C(=O)NCCc2c[nH]c3ccccc23)cc1` were 62.4 and -62.1% (inactive).
The corresponding values for `CC(=O)NS(=O)(=O)c1ccc(NC(=S)NC(=O)C(C)(C)C)cc1` are 7.39 and 66.5% (inactive).
Regarding `COc1ccc2c3c(c(=O)oc2c1OCC(=O)C(C)(C)C)CCCC3`, the fraction fluorescence in grains was found to be 20.5 and the inhibition was -3.3% (inactive).
Taken in the same sequence, the figures for `COc1ccc(C(=O)NC(=S)Nc2ccccc2N2CCN(S(C)(=O)=O)CC2)cc1OC` were 62.3 and -41.7% (inactive).
As for `Cc1ccc(-c2nn(-c3ccccc3)cc2/C=N/NC(=O)c2ccc3c(c2)OCO3)cc1`, the fraction fluorescence in grains was found to be 34 and the inhibition was -12.7% (inactive).
The corresponding values for `Cc1cc2cc(CN(Cc3cccs3)Cc3nnnn3CC3CCCO3)c(=O)[nH]c2cc1C` (centres undefined) are 18 and 47.9% (inactive).
The corresponding values for `CCC(c1nnnn1Cc1ccccc1)N(Cc1cc2cc(OC)ccc2[nH]c1=O)CC1CCCO1` (centres undefined) are 3.01 and 83.8% (active).
The corresponding values for `CCOC(=O)c1c(NC(=O)CSc2nnc(CNc3ccc(C)cc3C)o2)sc(C)c1C` are 20 and 0.1% (inactive).
Take `Cc1ccc2[nH]c3c(=O)n(Cc4ccccn4)cnc3c2c1`: the fraction fluorescence in grains is 21.3 and the inhibition is 46.1% (inactive).
Consider `Cc1cc(C)nc(SCc2ccccc2C#N)n1`, for which the fraction fluorescence in grains is 35.4 and the inhibition is -3.8% (inactive).
`Cn1ccs/c1=N\S(=O)(=O)c1ccc(C(C)(C)C)cc1`: the fraction fluorescence in grains is 37.7 and the inhibition was 0.2% (inactive).
Regarding `CCS(=O)(=O)N1CCN(C(=O)c2cccs2)CC1`, the fraction fluorescence in grains was found to be 32.5 and the inhibition is 27.2% (inactive).
`Fc1cnc(N2CCOCC2)nc1NCc1ccccc1`: the fraction fluorescence in grains is 12.4 and the inhibition was 35.6% (inactive).
`O=S(=O)(NCc1ccccn1)c1ccc(F)cc1`: the fraction fluorescence in grains is 25.8 and the inhibition was 28.4% (inactive).
The corresponding values for `Cc1nnc(OCC(=O)NCCC2=CCCCC2)c2ccccc12` are 30.6 and 19% (inactive).
With `Cc1ccc(-n2c(=O)cc(N3CCN(Cc4ccccc4)CC3)[nH]c2=O)cc1`, the fraction fluorescence in grains amounted to 52 and the inhibition was -7.6% (inactive).
The corresponding values for `Cc1ccccc1CS(=O)(=O)CC1(O)CCN(C(=O)c2cccc(C(F)(F)F)c2)CC1` are 32.9 and 14.5% (inactive).
As for `CC(NC(=O)CSc1nc2c(cc1C#N)CN(C)CC2)c1ccccc1` (centres undefined), the fraction fluorescence in grains was found to be 10.8 and the inhibition was 73.3% (active).
The corresponding values for `COc1ccc(C2C(C(C)=O)=C(O)C(=O)N2Cc2cccnc2)cc1` (centres undefined) are 15.5 and 17.5% (inactive).
The corresponding values for `CCC(c1nnnn1Cc1ccco1)N(CCc1ccccc1)Cc1cc2ccc(OC)cc2[nH]c1=O` (centres undefined) are 19.4 and 46.6% (inactive).
The corresponding values for `Cc1ccc(C2NC(=S)NC3=C2N2CCC3CC2)cc1` (centres undefined) are 27.5 and 36.7% (inactive).
On to `Cc1ccc2cc(CCNC(=O)c3ccc4c(c3)OCO4)c(=O)[nH]c2c1`, for which the fraction fluorescence in grains amounted to 49.1 and the inhibition was -20% (inactive).
The corresponding values for `Cn1c(SCC(=O)N2CCOCC2)nnc1-c1ccc(NC(=O)c2ccccc2F)cc1` are 22.6 and -25.1% (inactive).
The corresponding values for `CCCC(=O)N1CCc2[nH]c3ccccc3c2C1` are 26.6 and 21.6% (inactive).
`Cc1cccc(NC(=O)Cn2cc(C(=O)c3ccco3)c3ccccc32)c1`: the fraction fluorescence in grains was found to be 68.4 and the inhibition is -81.7% (inactive).
Turning to `CCCCCN1CC(O)=C(c2nc(-c3ccc(Cl)cc3)cs2)C1=N`, the fraction fluorescence in grains came to 36.3 and the inhibition is 8.6% (inactive).
On to `Cc1cccc(N(C(=O)Cc2cccs2)C(C(=O)NC2CCCC2)c2ccsc2)c1` (centres undefined), for which the fraction fluorescence in grains came out at 20.3 and the inhibition was 34% (inactive).
The corresponding values for `Cc1ccnc(SCCn2c(N(C)Cc3ccccc3)nc3c2c(=O)n(C)c(=O)n3C)n1` are 35.6 and -10.6% (inactive).
Taken in the same sequence, the figures for `COc1ccc(Cl)cc1C(=O)NCC#N` were 28.6 and 27.9% (inactive).
The corresponding values for `COc1ccc(Oc2coc3cc(OC(=O)c4cncc(Br)c4)ccc3c2=O)cc1` are 38.8 and 10.3% (inactive).
As to `CCOc1ccc(N(CC(=O)NC2CCCCCC2)S(=O)(=O)c2c(C)[nH]c(=O)[nH]c2=O)cc1`, the fraction fluorescence in grains came out at 41.2 and the inhibition is -15.2% (inactive).
Taken in the same sequence, the figures for `O=C(NCCSCc1ccccc1)c1ccc(Cl)c(S(=O)(=O)N2CCOCC2)c1` were 25.6 and -28.1% (inactive).
Consider `CC(=O)Nc1ccc(OCC(O)CN2CCN(c3ccccc3Cl)CC2)cc1` (centres undefined), for which the fraction fluorescence in grains was found to be 27.5 and the inhibition was -41.1% (inactive).
Regarding `CCOc1ccccc1C1NC(=O)NC(C)=C1C(=O)OCc1ccco1` (centres undefined), the fraction fluorescence in grains was 36.7 and the inhibition was -10.5% (inactive).
